Abs 340nm: absorbance at 340 nm; compound absorbance at 340 nm, fold over control; fold change at 10 µM; 65,000 tested, under 10 active; AID 708;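 active means at 10 µM dose, initial 340 nm absorbance at least 2 fold that of control wells; inactive means change under 2 fold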;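 further: initial absorbance extrapolated from kinetic A340 decline of NADH oxidation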
Spn PMK inh: S. pneumoniae PMK inhibition | hit rate 0.49% among 65,000 | inhibition, % at 10 µM | purified PMK, PK/LDH-coupled NADH absorbance 340 nm;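 active means top-ranked compounds by inhibition in the single 10 µM screen, taking a fixed number of the strongest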;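 further: 0% = full reaction with DMSO carrier and 100% = background rate without enzyme reaction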
DPM-DC inhibit: inhibitors of Streptococcus pneumoniae diphosphomevalonate decarboxylase. hit rate 0.49% among 65,000. AID 556. purified DPM-DC, PK/LDH coupled NADH fluorescence. calls only at 10 µM;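 active means the 320 compounds with the highest percent inhibition in the single-dose primary screen, excluding strongly autofluorescent ones, cut at about 32% in these data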;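 further: kinetic rate of NADH fluorescence loss reporting ADP formed by the decarboxylase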
MK inhibit: blocks S. pneumoniae mevalonate kinase; purified MK, PK/LDH-coupled NADH absorbance 340 nm; inhibition, % at 10 µM; hit rate 0.48% among 65,000; AID 555;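 active means ranked among the strongest by inhibition in the single 10 µM screen, a fixed top-ranked set picked for dose follow-up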
NADH enzymes: blocks coupling enzymes of NAD/NADH assays | IC50, µM (series often up to 10 µM), for inactives: at the top dose inhibition | hit rate 0.02% among 65,000 | coupled PK/LDH NADH assays, four targets;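 active means single-dose screening hits from any of four coupled enzyme assays that gave an IC50 when retested across doses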;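 further: the DPM-DC format reads NADH fluorescence rather than 340 nm absorbance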
Autofluor 339: intrinsic fluorescence of library compounds, ex339/em460 – biochemical, MLSMR library, data from DPM-DC assay, artefact control, profiling panel; compound autofluorescence, ex339/em460 nm, NADH buffer; active compounds read high; 1 = no-compound wells, NADH background; AID 709; hit rate 5.5% among 65,000; fluorescence fold increase at 10 µM;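 active means at 10 µM, mean starting fluorescence two-fold or more over control wells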;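 further: signal is the first read of a kinetic run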
* hit, by the source's call; i = inactive; / = no result given; + = active, no number. This is a sample that favours compounds with a hit; in the whole collection about 6.5% have one here.

SMILES	Abs 340nm	Spn PMK inh	DPM-DC inhibit	MK inhibit	NADH enzymes	Autofluor 339
COc1ccccc1NC(=O)N(Cc1cc2cc(OC)c(OC)cc2[nH]c1=O)CC1CCCO1 (configuration not stated)	1.14	8.0	i	0.0	11.0%	2.71*
N#Cc1cc2c(=O)n3ccccc3nc2n(Cc2cccnc2)c1=O	1.07	9.0	/	7.0	8.0%	3.84*
CC1CCc2cc(F)cc3c(=O)c(C(=O)O)cn1c23 (configuration not stated)	1.01	2.0	i	12.0	6.0%	1.03
Cc1cccc(NC(=O)c2cnc3sccn3c2=O)n1	1.12	0.0	i	+	8.0%	0.97
Cn1nc(CC(=O)Nc2ncc(Br)s2)c2ccccc2c1=O	1.04	25.0*	i	0.0	8.0%	1.07
CCN(CC)c1ncc(C)c(=O)[nH]1	0.98	4.0	i	13.0	2.0%	1.01
CCOc1ccc2[nH]c(=O)c(CN(Cc3ccc(F)cc3)C(=O)c3ccco3)cc2c1	1.04	1.0	i	6.0	8.0%	1.66
Cc1cc(-c2cc(-c3ccc(Cl)cc3)nc(N)c2C#N)co1	1	4.0	/	17.0	11.0%	2.29*
Cc1ccc2[nH]c(=O)c(CN(CCO)C(=O)NCc3ccccc3)cc2c1	1	9.0	i	3.0	6.0%	1.54
CC1CN(C(=O)c2cnn3c(C(F)F)cc(-c4ccccc4)nc23)CC(C)O1 (configuration not stated)	1.09	9.0	i	5.0	5.0%	1.79
CC1=C(C(=O)Nc2ccccc2Cl)C(c2ccc(N(C)C)cc2)NC(=O)N1 (configuration not stated)	1.06	2.0	i	0.0	1.0%	1.11
Cc1c(C)c2ccc(OCC(=O)N(C)C)c(C)c2oc1=O	1.19	11.0	/	15.0	13.0%	3.68*
O=S(=O)(NCC(c1cccnc1)N1CCN(c2ccccc2)CC1)c1cc(F)ccc1F (configuration not stated)	1	20.0	i	0.0	2.0%	1.03
CC1=C(C(=O)OCc2ccccc2)C(c2ccco2)C2=C(CC(C)(C)CC2=O)N1 (configuration not stated)	1.07	10.0	i	1.0	8.0%	1.49
Cc1[nH]n2c(=O)cc(C(C)(C)C)nc2c1-c1ccccc1	1	13.0	i	12.0	16.0%	2.34*
Cc1cc(C)n(C(=O)CNC(=O)CCc2ccccc2)n1	1.04	0.0	i	7.0	2.0%	1.02
CCCn1c(SCc2cc(=O)oc3ccc4ccccc4c23)n[nH]c1=O	1.09	17.0	/	0.0	9.0%	2.07*
COC(=O)COc1ccc2c(=O)c(Oc3ccccc3)c(C)oc2c1	1.04	0.0	i	11.0	4.0%	1.13
CC1(C)CC(=O)C(C(C2=C(O)CC(C)(C)CC2=O)c2cccnc2)C(=O)C1 (configuration not stated)	1.04	13.0	i	7.0	7.0%	1.08
CN(C)CCCNC(=O)CCC1CCCCC1	0.96	0.0	i	2.0	3.0%	1.02
N#CC1=C(N)N(c2ccccc2)C(c2ccco2)C1(C#N)C#N (configuration not stated)	1.02	11.0	/	12.0	4.0%	2.17*
Cc1cc(C)cc(OCC(O)CN2C(=O)NC(C)(C)C2=O)c1 (configuration not stated)	1.05	9.0	i	9.0	7.0%	1.05
COc1ccc2oc(C(=O)C3CC3)c(N)c2c1	1.13	8.0	i	2.0	10.0%	2.07*
CCC(=O)Nc1ccc2oc(-c3ccccc3Br)nc2c1	1.03	6.0	i	8.0	7.0%	1.9
CCCn1c(=O)[nH]c(=O)c2c1nc(-c1ccc3c(c1)OCCO3)n2CCN1CCOCC1	1.01	18.0	i	0.0	6.0%	1.31
SMILES	Abs 340nm	Spn PMK inh	DPM-DC inhibit	MK inhibit	NADH enzymes	Autofluor 339
C=CCc1cccc2cc(C(=O)N3CCN(C(=O)c4ccco4)CC3)c(=O)oc12	1.06	7.0	i	6.0	6.0%	1.41
O=c1oc2ccccc2c(N2CCCCC2)c1CN1CCCCC1	1.02	5.0	i	14.0	2.0%	1.04
COc1cc(NC(=O)c2cccs2)c(C(=O)OCC(=O)NCc2ccco2)cc1OC	1.09	13.0	+	5.0	17.0%	1.44
Cc1ccn2cc(-c3ccc(S(=O)(=O)N4CCOCC4)cc3)nc2c1	1.09	10.0	/	5.0	8.0%	2.23*
Cc1nnc(SCC(=O)NC(C)c2ccccc2)[nH]c1=O (configuration not stated)	1.03	1.0	i	0.0	4.0%	0.88
CC(C)(C)NS(=O)(=O)c1ccc(NS(=O)(=O)c2ccc(F)cc2)cc1	1.06	26.0*	i	7.0	11.0%	1.08
CCOc1ccccc1-n1c(SCC(=O)Nc2ccc(CC)cc2)nc2n[nH]c(C)c2c1=N	1.09	25.0*	/	0.0	13.0%	4.92*
O=C(CSc1nnc(-c2ccccc2O)o1)Oc1ccc(OCc2ccccc2)cc1	1.05	2.0	/	2.0	2.0%	3.97*
COc1ccc(-c2cc(=O)oc3c(C)c(O)c(CN(C)C)cc23)cc1	1.15	5.0	i	8.0	12.0%	2.39*
Cc1ccc2c(COC(=O)c3cnc(C)cn3)cc(=O)oc2c1	1.06	9.0	i	1.0	3.0%	1.13
Cc1nn2c(N3CCCC3)cc(C(C)C)nc2c1-c1ccccc1	1	6.0	i	6.0	5.0%	2.14*
CCC1CCCN1Cn1cnc2c([nH]c3ccc(OC)cc32)c1=O (configuration not stated)	1	3.0	/	12.0	2.0%	2.98*
CCOc1ccc(-c2nc3n(c(=O)c2C#N)CCCS3)cc1	1.14	8.0	i	11.0	14.0%	2.76*
Cc1ccccc1CS(=O)(=O)CCC(=O)N1CCN(c2ccc(N3CCOCC3)nn2)CC1	0.98	14.0	/	2.0	5.0%	3.42*
COC(=O)Nc1c(-c2ccccc2)nc2ccccn12	1.06	0.0	/	3.0	2.0%	2.1*
Cc1ccc(-c2nc3cc(NC(=O)C(C)C)ccc3o2)cc1	1.08	1.0	/	5.0	2.0%	2.46*
CCN(CC)CCNc1ncnc2c1[nH]c1ccc(OC)cc12	1.05	4.0	/	6.0	5.0%	2.36*
CN(C(=O)C1CCOC1)c1nnc(-c2cnccn2)s1 (configuration not stated)	1.03	14.0	i	0.0	9.0%	1.33
COc1ccc(-c2cc(C(F)(F)F)nc(SCCC(=O)N3CCOCC3)n2)cc1	1.01	14.0	i	12.0	9.0%	2*
COc1ccc2c(c1)c1c(n2C(C)=O)C(OC(C)=O)=NCC1	1.01	7.0	/	4.0	4.0%	2.3*
